# Columns and labels:
# Experiment in all cases: PBM binding z-score (relative to random genomic background probes); higher = stronger binding; sequences stand for … in GC…GCGATTGACAGCGTAGAATGAAGG
# [1] = test system: RARb homodimer (NR concentration 270 nM)
# Method in brief: (§1)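 For binding z-scores, the reference was random background probes on custom Agilent 4×180K protein-binding microarrays. These arrays were incubated 1 h with ligand-free nuclear receptor dimers in PBS pH 7.4, 2% milk, 0.02% Triton X-100, 1 mM DTT, 0.2 mg/mL BSA and 0.4 mg/ml salmon testes DNA. Fluorescence was scanned after antibody detection of each partner (one per run) and regression-normalized.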
# [2] = test system: RARg:RXRa (NR concentration 270 nM, RXRa partner concentration 90 nM)
# Method in brief: as §1
# [3] = test system: RARg homodimer (NR concentration 270 nM)
# Method in brief: as §1
# [4] = test system: RXRa DBDmut IVT, anti-RXR (DBD mutation: RXRa K156A/R161A, NR concentration 90 nM)
# Method in brief: as §1
# [5] = test system: RXRa homodimer (NR concentration 180 nM)
# Method in brief: as §1
# [6] = test system: THRa:RXRa (NR concentration 90 nM, RXRa partner concentration 90 nM)
# Method in brief: as §1
# [7] = test system: THRa homodimer (NR concentration 90 nM)
# Method in brief: as §1
# [8] = test system: VDR homodimer (NR concentration 270 nM)
# Method in brief: as §1
Sequence,PBM binding z-score [1],PBM binding z-score [2],PBM binding z-score [3],PBM binding z-score [4],PBM binding z-score [5],PBM binding z-score [6],PBM binding z-score [7],PBM binding z-score [8]
CCTAGCAGGCCAATCTGGGTTACTCAAGGCTTGA,0.0666,-0.247,-0.0907,-0.131,-0.48,1.61,-0.596,-0.739
TCGCGGAGGACACGAAGGTCAGAGCTTTCCAGAG,3.67,3.06,3.52,0.372,1.64,2.62,0.443,1.19
AAATGTAGGTTAGCTGGGGTCATTCAGACTAGGC,3.76,4.06,2.95,1.87,5.4,5.36,3.23,5.33
CCTCGGAGGACAACAGGAGATCAGAGCTGCCAGA,0.118,0.145,0.783,0.248,-0.305,0.396,-0.247,-0.168
TCTATTAGTTGATTAGGGCAGCCGAAACAGCGGA,0.418,0.585,0.628,1.14,0.439,0.393,0.285,0.654
ATTCCAAGGTGATCGTGAGGTCGTTGATACTAAC,1.59,2.23,0.975,0.914,1.4,3.55,2.95,3.2
ATCGAAAGGTCGAGGTGAGTTTAGAGAAAGGGAA,3.07,4.88,4.68,1.24,4.47,3.01,0.695,2.21
GCTAGTTGGTCAGTAAAAGGTCACACCCCGGTCG,5.28,5.17,4.3,0.0893,4.86,3.57,2.15,1.43
GGAACGAGGGCAAAGTTGATCGCATCTGTCGACG,1.19,1.83,1.8,2.72,1.92,1.19,-0.32,1.61
TTACCAAGGCGAGCTGAGGTCGTTGATCCAACTC,0.643,0.197,-0.299,0.038,0.626,3.13,1.16,1.49
TGAATGAGGTTAAAGATCTGGGAACGTGGCGTCG,0.638,1.65,1.42,1.24,2.49,2.26,0.597,0.872
TCTTGTAGATGAAAGGTTAAGAAAGCCGAAGCCT,1.17,1.2,0.987,1.1,2.39,0.806,-0.431,-0.24
ATCTCTAGGTATCAAGTTCAGTGAAAGAGAGGAC,1.89,1.07,1.17,1.34,0.64,1.03,0.846,2.79
TAGCCTAGGTCATTGGGCAAGTATAGTACGCATC,2.69,3.66,4.09,1.86,2.94,2.63,0.731,1.44
GATACAGGGTCAGCTAGAGGCCAGTGTATGGAAA,3.64,6.8,5.06,1.51,4.25,2.98,0.265,0.727
CCGACTGCGGCATAAGGTTACCATAAGCCAGCCC,0.92,0.306,0.391,0.104,0.766,2.11,1.49,-0.279
TCATATAGGTACATGCTAGGTGAAAGTCCGATCT,0.598,0.521,0.462,2.05,0.745,2.02,0.723,0.987
TCATATAGGGAATACAGGTGAAAGTCGGCATCTA,0.795,0.472,0.506,1.68,1.24,0.864,0.624,0.435
CAAACTAGGTCACAGGAAGGTCAAAGTCCGCATG,5.1,7.79,7,2.17,6.07,4.36,2.46,3.1
GCTTACGGGTCACAGGTTATAGCATGAATAGAAT,2.95,5.09,4.66,2.03,5.84,2.86,0.315,0.608
TCATATAGGTAATACAGGTAAAAGTCGGCATCTA,-0.0506,0.506,0.536,1.9,1.21,0.497,0.159,0.0521
ATCTCTAGGTAAGAAGTTCAGTGAAAGAGAGGAC,1.85,1.25,1.48,0.26,0.531,0.982,0.234,1.52
CCAGACAGGTGAAAGTTAACTCAGTCTGGTACGC,0.569,0.669,0.306,-0.00485,1.2,0.251,-0.579,-0.235
CTACCAAGGTGAACAAGGTCGATGATTACTATTC,2.03,1.58,1.71,0.696,1.61,2.89,1.41,0.758
ATCTCTAGGTAAAAGTTCAGTGAGTCCCGAGGAT,2.32,1.86,1.93,0.855,1.73,1.13,0.291,2.34
TCTATTAGATGAAGGGCAACCGACGAGTCCGTTT,1.1,0.508,0.672,1.4,0.961,0.13,-0.334,0.972

Sequence,PBM binding z-score [1],PBM binding z-score [2],PBM binding z-score [3],PBM binding z-score [4],PBM binding z-score [5],PBM binding z-score [6],PBM binding z-score [7],PBM binding z-score [8]
ATATGTAGGTTAGCCGGGGTCATTCAGACTAGGC,4.07,4.69,3.57,2.39,6.32,5.21,2.99,5.54
CAAACTAGGTCACGAAAGGTCAATGTCGAATGAC,5.73,7.46,8.51,2.11,7.37,5.27,2.55,2.77
CGTCAAAGTTCAACTAAGGTAACGAAAAGCACGC,4.12,5.98,6.71,4.46,4.91,5.09,1.67,3.6
ATACCAAGGTGATCGTGAGGTCGGTGATACTAAC,1.4,1.58,0.586,-0.0984,0.701,2.63,1.81,0.911
TGGCCTAGGTCATTGGGCCAGTATAGTACGCATC,2.71,3.81,4.21,0.818,2.68,2.71,0.295,0.451
ATAGACAGGTGAGTGAAGGTAACTCAGCTGGACG,0.264,0.515,0.582,-0.459,0.665,1.68,-0.333,-0.359
GATACTGGGTCAGCTAGAGGCCAGAGTATGGAAA,2.73,5.04,3.76,-0.654,1.82,1.75,-0.395,0.0442
AGTACAGGGTCACTAGGCCAGAGTAGGTACGAAT,3.49,5.25,5.26,2.61,5.43,3.41,1.04,2.39
TCATATAGGTAAATGCTAGGTGAAACTCCGATCT,0.638,0.657,0.3,1.3,0.917,1.65,0.67,0.32
GCGACTTGGGCATCAGCAGGTTACCATAACTTAA,-0.0318,-0.252,-0.319,-0.131,-0.00546,0.236,0.128,-0.321
GGAACGATGGCATTCGAGTTGATAGCATGGCGAT,-1.05,-0.259,-0.016,-0.146,-0.284,0.175,-0.974,-0.268
GCTATTAGTTGAAAGGGCAACCGTATGATTCTCG,2.21,1.41,1.14,1.01,1.43,0.799,-0.237,0.306
TTACCAAGGTGAGCAGAGGTCGTTGATCCAACTC,2.31,1.68,1.26,-0.0246,2.03,3.54,0.587,1.28
CCTAGCAGGCCAATCTGGTTCACTCAAGGCTTGA,0.26,-0.172,-0.0939,0.398,-0.304,1.38,-0.212,0.42
TCTGCTAGGTCAACGATGATCAGCTAATCTGCTA,2.72,3.81,4.38,1.04,2.78,2.64,0.449,-0.153
TCTATTAGTTGATTAGGCCAACCGAAACAGCGGA,0.54,0.339,0.554,1.35,0.635,0.691,0.713,0.253
GCTCGGAGGACAAAGTCAGAGCTTTGTCCGTAGA,-0.0434,-0.436,-0.0287,-0.569,-0.989,0.05,-0.629,-0.348
CTCGAAAGGTCGTGCTCACGTGAGTATACCAAAC,2.82,4.15,3.6,1.95,4.71,2.41,-0.0324,1.06
ATCGAAAGGGCGAGGTGAGTATAGAGAAAGGGAA,1.45,1.48,1.58,-0.127,0.756,1.63,0.413,-0.029
GCGACTGGGGCATCAGTAGGTTACCATAACTTAA,0.91,0.793,0.519,0.0645,0.498,0.632,-0.249,-0.583
CCCGAAAGGTCGGTTGAGGTGAGTATACGGATAA,2.61,2.9,3,0.858,2.41,4.99,1.8,0.636
TCTGCTAGGTCAACGATGGTAAGCTAATCTGCTA,2.66,3.8,4.83,0.819,2.4,2.62,0.291,-0.612
TCTTGTAGATCAATAGAGGTTGAGAAAGTGCGCT,-0.259,0.00331,-0.196,0.738,0.307,0.629,-0.723,-0.179
CCTACTGGGCCACGAAAAGTCATTGATTCAGTGA,0.476,0.154,0.301,-0.296,-0.0607,-0.0481,-0.645,-0.412
GCTGCTAGGTCAACTGATGGTCAGCTGAAGCTCG,3.56,5.1,5.51,1.55,2.82,3.12,1.05,-0.0434
ACTAGCAGGCCAAGGGTTACTCAAGATTAGTCCG,0.787,0.885,0.852,-0.129,1.08,0.78,-0.538,-0.236

# From the supplement of paper PMC6555819
